Assay outcomes (PubChem)
D2 antagonist = D2 dopamine receptor (human) antagonism; P14416; 2% of 340,000 active; inhibition, % at 10 µM; HEK293 TREx D2 cells, calcium flux, dopamine EC80; in the data active = inhibition above about 30%; inactive = below that, where a call was filed
Target sequence (P14416 whole entry, looked up): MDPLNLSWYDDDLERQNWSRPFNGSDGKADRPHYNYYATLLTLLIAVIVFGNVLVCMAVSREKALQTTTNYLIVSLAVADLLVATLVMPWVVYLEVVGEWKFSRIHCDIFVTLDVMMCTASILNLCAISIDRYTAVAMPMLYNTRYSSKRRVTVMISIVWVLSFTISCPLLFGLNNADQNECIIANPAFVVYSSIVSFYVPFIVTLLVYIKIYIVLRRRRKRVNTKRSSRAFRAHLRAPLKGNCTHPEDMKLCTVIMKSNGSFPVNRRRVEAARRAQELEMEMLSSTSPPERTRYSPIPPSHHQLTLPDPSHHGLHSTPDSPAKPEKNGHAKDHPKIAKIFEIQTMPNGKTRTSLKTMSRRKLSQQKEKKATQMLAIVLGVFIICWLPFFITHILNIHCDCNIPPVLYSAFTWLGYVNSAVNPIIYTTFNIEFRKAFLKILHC
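Compounds are added to dye-loaded, induced HEK293 T-REx cells coupled to calcium release via D2; after a 3 min kinetic read an EC80 dopamine stimulus is given and fluorescence is recorded for 3 more min.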
D2 PAM-1 = positive allosteric modulators of human D2 dopamine receptor; HEK293 T-REx D2, calcium flux, EC20 dopamine potentiation; potentiation, % at 10 µM; 0.34% of 340,000 active;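 active = potentiation over 3 SD above the plate norm, cut at about 30% in these data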
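Using a no-wash calcium dye in inducible, force-coupled HEK293 Trex cells expressing D2, we tracked fluorescence each second for 180 s after compound, then for 180 s after EC20 dopamine to detect augmented signalling.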
D2 ag-1 = activates the human D2 dopamine receptor. DiscoveRx PathHunter D2 beta-arrestin, luminescence, 90 min; 100% = 57 uM dopamine signal. 0.084% of 360,000 active. P14416. AID 624465. activation, % (no concentration beside the values); in the data active = activation above about 40%; inconclusive = between about 15% and that limit
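Agonist mode: compounds alone added to overnight-plated D2 PathHunter cells for 90 min at 37 C, with 57 uM final dopamine (EC100) defining full response. Beta-arrestin recruitment detected by chemiluminescent reagent, read after 1 h at ambient temperature.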
D2 ag-2 = D2 dopamine receptor (human) agonism; activation, % at 2 µM; HEK293 T-REx D2 cells, calcium flux agonist mode; 0.53% of 340,000 active;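 active = activation over 3 SD above normal in the single-dose calcium agonist read, cut at about 30% in these data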
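Tetracycline-induced HEK293 Trex cells with D2 receptor force-coupled to calcium signaling, plated overnight at 30 C and loaded with no-wash calcium dye. Calcium flux read kinetically for 180 s after compound addition; responses flag agonists.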
D2 PAM-2 = human D2 receptor positive allosteric modulation; DiscoveRx D2 beta-arrestin cells, luminescence, 90 min; 100% = 57 uM dopamine signal; potentiation, % (test concentration not listed); 0.23% of 360,000 active; in the data active = potentiation above about 50%; inconclusive = mostly about 30% to 49%
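D2 cells co-treated with compound plus 50 nM dopamine (EC20) for 90 min at 37 deg C to detect potentiation. Beta-arrestin recruitment was read as enzyme-fragment luminescence after 1 h at ambient temperature. Full response was set by 57 uM dopamine.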
Of the large screens only hits and unclear results are named; the others gave an inactive call. In the library only some 2.4% were active in any assay of this set; here they are far more common.

CCCc1nc2ccc(NC(=O)c3ccco3)cc2c(=O)n1Cc1ccc(Cl)cc1	D2 PAM-1 45.2
COc1ccccc1N(C)S(=O)(=O)c1ccc(C(=O)NCC2CCCCC2)cc1	D2 antagonist 80
COC(=O)NCC(c1ccc2c(c1)OCO2)N1CCN(c2ccccc2)CC1 (stereo not drawn)	none
C=Cc1ccc(CSc2nc(-c3ccccc3C)nc3c2Cc2c(CO)cnc(C)c2O3)cc1	none (no result: D2 antagonist, D2 ag-1, D2 ag-2, D2 PAM-2)
Cc1ccc(C(=O)CCNc2ccccc2)o1	D2 antagonist 33
CC(Cc1ccccc1)C(=O)NCc1ccncc1 (stereo not drawn)	none
CC(=O)N(C)c1ccc(OCC(O)Cn2c(C)nc3ccccc32)cc1 (stereo not drawn)	D2 PAM-1 31
COc1ccc(N(CC(=O)NCCc2ccc(C)cc2)S(=O)(=O)c2c(C)noc2C)cc1	none
O=C(CCc1nc2ccccc2c(=O)[nH]1)Nc1ccc(N2CCCCC2)cc1	D2 antagonist 77
COC(=O)C(NC(=O)CCc1c(C)nc2c(-c3ccccc3)c(C)nn2c1C)C(C)C (stereo not drawn)	none (no result: D2 antagonist, D2 ag-1, D2 PAM-2)
CN(CCCCOc1ccc(F)cc1)Cc1ccccc1	D2 antagonist 33
CCOC(=O)c1sc(NC(=O)c2ccc(Cl)s2)cc1C	none
CC(C)(C)NC(=O)C(c1ccco1)N(C(=O)c1csnn1)c1ccccc1 (stereo not drawn)	D2 PAM-1 36.2
COc1ccc(NC(=O)c2cc(-c3ccco3)on2)cc1	none
CCN(CC)S(=O)(=O)c1ccc(OCC(=O)NC(=O)c2ccccc2OC)c([N+](=O)[O-])c1	D2 PAM-2 55
CCN1CCN(c2ncc3c(n2)CCN(Cc2sccc2C)C3)CC1	none (no result: D2 antagonist, D2 ag-1, D2 PAM-2)
Nc1c(-c2nc(-c3cccs3)no2)nnn1-c1ccc(Cl)cc1	none (no result: D2 antagonist, D2 ag-1, D2 PAM-2)
O=C(CC1C(=O)NCCN1C(=O)Nc1ccccc1)Nc1ccc(F)cc1 (stereo not drawn)	none
COc1cc(NC(=O)N2CCC3(CC2)Nc2ccccc2-n2cccc23)cc(OC)c1OC	none (no result: D2 antagonist, D2 ag-1, D2 PAM-2)
COc1ccc(CNCC(O)COc2cccc3c2OC(C)(C)C3)cc1 (stereo not drawn)	D2 antagonist 44
O=C(CCSc1ccc(Cl)cc1)NCc1ccncc1	none
Cc1ccc([N+](=O)[O-])cc1NC(=O)CN(C1CCCCC1)S(=O)(=O)c1ccc(Cl)cc1	D2 antagonist 53
Cc1c(CNC2CCC(C)CC2)c(C(=O)O)c(C)n1Cc1ccc(Cl)cc1 (stereo not drawn)	none (no result: D2 antagonist, D2 ag-1, D2 PAM-2)
CCCN1CCN(C(=O)Nc2cccc(C(F)(F)F)c2)CC1	D2 antagonist 52
Cc1cc(N2CCOCC2)nc2ccc(NC(=O)CCC(=O)N3CCN(c4ccccc4)CC3)cc12	D2 PAM-1 31
CC1CCC2(CC1)NC(=O)c1ccccc1O2 (stereo not drawn)	D2 PAM-1 32
CC1CCCCC1Nc1ncnc2sccc12 (stereo not drawn)	D2 antagonist 36
CCOc1ccc(Oc2ccccc2NC(=O)C2=COCCO2)cc1	D2 antagonist 37
CC1Oc2ccccc2C=C1/C=C1/SC(N2CCOCC2)=NC1=O (stereo not drawn)	D2 PAM-1 36
CCOc1ccc(C(=O)N2CCN(Cc3cc(=O)n4nc(-c5ccccc5Cl)sc4n3)CC2)cc1	none (no result: D2 antagonist, D2 ag-1, D2 PAM-2)
COc1ccc(NC(=O)c2ccc(NC(=O)CN3CCN(c4ccccc4O)CC3)cc2)cc1	none (no result: D2 antagonist, D2 PAM-1, D2 ag-2)
Cc1nc2ccccn2c(=O)c1CCN1CCC(C(=O)c2ccc(F)cc2)CC1	D2 antagonist 94.8
Cc1nc2ccccc2n1CC(O)COC1CCCCC1 (stereo not drawn)	D2 antagonist 32
COc1ccc(C)cc1NC(=O)C(NS(=O)(=O)c1cccs1)c1ccccc1 (stereo not drawn)	none (no result: D2 antagonist, D2 ag-1, D2 ag-2, D2 PAM-2)
CCc1ccc(NC(=O)CSC2=Nc3ccccc3C3=NC(CC(=O)NCc4ccc5c(c4)OCO5)C(=O)N23)cc1 (stereo not drawn)	none (no result: D2 antagonist, D2 ag-1, D2 PAM-2)
Cc1cccc(C)c1NC(=O)CCCSc1nc2ccccc2s1	none
CC(=O)N1c2c(cc(Br)cc2S(=O)(=O)N2CCN(c3cccc(Cl)c3)CC2)CC1C (stereo not drawn)	none (no result: D2 antagonist, D2 ag-1, D2 PAM-2)
COc1ccc(-c2oc3ccccc3c(=O)c2OC(=O)c2ccc(C)cc2)cc1	D2 PAM-1 31
COc1ccccc1CN1C[C@@H]2C[C@@H](c3ccccc3C)N3CCC[C@@]23C1=O	none
